Data reported in the supplement of paper PMC10849652.
The full data set covers some 7,900 targets. This sample favours those with a hit. About 0.6% of all pairs of compound and target were hits.

How the values were obtained:
Assay in all cases: log2 fold change, soluble protein after heating vs DMSO (PISA); higher = thermal stabilisation; K562 cells, 10 uM, 30 min; active = over 0.2 and 3.5 SD of the protein, either way, in both replicates (recomputed)
ZEB2 = ZEB2 (UniProt O60315)
How it was run: (§1)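 Values are thermal stability changes relative to control samples and are taken from duplicates. They are stated as log2 fold changes. Before quantification by TMTpro 16plex LC-MS/MS with equalised channel sums, K562 cells at 2×10^6 cells/mL were treated with 10 μM compound for 30 min, heated in aliquots for 3 min across 48°C-58°C, pooled, extracted in PBS with 0.5% NP-40 at 4°C, and centrifuged at 21,000xg for 90 min to give the soluble supernatant.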

ZER1 = ZER1 (UniProt Q7Z7L7)
How it was run: as §1

ZFAND5 = ZFAND5 (UniProt O76080)
How it was run: as §1

ZFAND6 = ZFAND6 (UniProt Q6FIF0)
How it was run: as §1

ZFP91 = ZFP91 (UniProt Q96JP5)
How it was run: as §1

ZFPL1 = ZFPL1 (UniProt O95159)
How it was run: as §1

ZMAT2 = ZMAT2 (UniProt Q96NC0)
How it was run: as §1

ZMYM1 = ZMYM1 (UniProt Q5SVZ6)
How it was run: as §1

ZMYM3 = ZMYM3 (UniProt Q14202)
How it was run: as §1

ZNF143 = ZNF143 (UniProt P52747)
How it was run: as §1

Measured: log2 fold change

ZMAT2, sequence (Q96NC0 whole entry, looked up): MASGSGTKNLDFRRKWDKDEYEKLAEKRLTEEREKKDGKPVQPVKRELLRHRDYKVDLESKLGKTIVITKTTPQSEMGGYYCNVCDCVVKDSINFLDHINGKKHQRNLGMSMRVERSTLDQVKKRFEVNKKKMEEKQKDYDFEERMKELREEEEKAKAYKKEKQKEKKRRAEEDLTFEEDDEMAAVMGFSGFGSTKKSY
ZER1, sequence (Q7Z7L7 whole entry, looked up): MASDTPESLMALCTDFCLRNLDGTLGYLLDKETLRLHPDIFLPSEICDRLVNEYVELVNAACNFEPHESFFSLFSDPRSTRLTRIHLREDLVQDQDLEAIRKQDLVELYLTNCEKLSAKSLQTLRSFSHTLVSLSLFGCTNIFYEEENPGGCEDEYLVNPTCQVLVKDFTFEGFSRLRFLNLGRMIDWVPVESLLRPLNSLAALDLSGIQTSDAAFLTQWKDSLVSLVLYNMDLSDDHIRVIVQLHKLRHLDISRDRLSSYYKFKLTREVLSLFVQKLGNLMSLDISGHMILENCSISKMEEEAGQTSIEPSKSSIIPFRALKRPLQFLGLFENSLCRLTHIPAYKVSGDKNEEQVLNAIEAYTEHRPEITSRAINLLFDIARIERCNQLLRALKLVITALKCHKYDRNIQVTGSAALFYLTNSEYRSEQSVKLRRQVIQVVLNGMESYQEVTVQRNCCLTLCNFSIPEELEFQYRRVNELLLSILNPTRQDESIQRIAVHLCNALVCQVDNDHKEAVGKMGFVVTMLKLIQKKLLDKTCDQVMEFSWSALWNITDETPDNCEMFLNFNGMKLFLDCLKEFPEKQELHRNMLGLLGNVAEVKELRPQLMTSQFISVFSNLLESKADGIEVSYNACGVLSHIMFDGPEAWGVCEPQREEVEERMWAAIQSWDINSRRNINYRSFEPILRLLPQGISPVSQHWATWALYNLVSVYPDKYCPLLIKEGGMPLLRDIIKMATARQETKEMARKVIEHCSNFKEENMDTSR
ZFP91, sequence (Q96JP5 whole entry, looked up): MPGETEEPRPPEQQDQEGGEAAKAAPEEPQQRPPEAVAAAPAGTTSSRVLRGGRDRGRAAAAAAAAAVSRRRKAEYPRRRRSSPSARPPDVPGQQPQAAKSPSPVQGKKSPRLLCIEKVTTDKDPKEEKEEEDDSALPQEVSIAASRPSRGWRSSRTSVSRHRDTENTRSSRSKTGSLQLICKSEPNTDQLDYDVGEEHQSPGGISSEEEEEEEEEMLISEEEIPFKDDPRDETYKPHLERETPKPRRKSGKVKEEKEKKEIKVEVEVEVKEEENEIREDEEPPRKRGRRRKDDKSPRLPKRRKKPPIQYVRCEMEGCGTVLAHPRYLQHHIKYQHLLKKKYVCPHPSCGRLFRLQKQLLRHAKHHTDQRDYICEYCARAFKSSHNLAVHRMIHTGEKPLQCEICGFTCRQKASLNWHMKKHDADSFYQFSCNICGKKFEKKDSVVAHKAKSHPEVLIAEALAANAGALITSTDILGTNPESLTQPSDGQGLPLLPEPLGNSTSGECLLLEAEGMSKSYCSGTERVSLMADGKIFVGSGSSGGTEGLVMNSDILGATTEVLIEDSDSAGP
ZNF143, sequence (P52747 whole entry, looked up): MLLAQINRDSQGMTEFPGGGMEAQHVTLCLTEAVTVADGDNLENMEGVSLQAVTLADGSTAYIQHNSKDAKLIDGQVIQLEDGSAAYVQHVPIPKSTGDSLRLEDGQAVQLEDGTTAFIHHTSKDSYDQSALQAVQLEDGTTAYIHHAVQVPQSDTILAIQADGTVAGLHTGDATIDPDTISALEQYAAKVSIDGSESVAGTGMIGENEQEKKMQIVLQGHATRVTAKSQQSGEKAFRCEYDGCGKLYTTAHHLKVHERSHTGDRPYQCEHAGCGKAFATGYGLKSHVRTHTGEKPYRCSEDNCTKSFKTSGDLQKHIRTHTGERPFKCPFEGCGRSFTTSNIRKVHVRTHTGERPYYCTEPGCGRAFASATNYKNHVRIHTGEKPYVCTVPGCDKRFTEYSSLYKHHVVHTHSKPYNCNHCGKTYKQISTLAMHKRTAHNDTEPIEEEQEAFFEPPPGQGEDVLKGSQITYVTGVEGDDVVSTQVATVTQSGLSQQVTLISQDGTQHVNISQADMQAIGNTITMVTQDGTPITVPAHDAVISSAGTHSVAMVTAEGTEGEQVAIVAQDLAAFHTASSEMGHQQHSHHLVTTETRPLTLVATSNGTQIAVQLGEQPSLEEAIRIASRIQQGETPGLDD
ZFAND6, sequence (Q6FIF0 whole entry, looked up): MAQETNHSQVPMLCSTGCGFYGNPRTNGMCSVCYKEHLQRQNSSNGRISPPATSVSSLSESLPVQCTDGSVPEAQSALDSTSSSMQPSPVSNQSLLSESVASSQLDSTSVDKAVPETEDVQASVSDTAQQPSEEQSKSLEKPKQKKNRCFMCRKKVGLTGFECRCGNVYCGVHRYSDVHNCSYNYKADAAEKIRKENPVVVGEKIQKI
ZFAND5, sequence (O76080 whole entry, looked up): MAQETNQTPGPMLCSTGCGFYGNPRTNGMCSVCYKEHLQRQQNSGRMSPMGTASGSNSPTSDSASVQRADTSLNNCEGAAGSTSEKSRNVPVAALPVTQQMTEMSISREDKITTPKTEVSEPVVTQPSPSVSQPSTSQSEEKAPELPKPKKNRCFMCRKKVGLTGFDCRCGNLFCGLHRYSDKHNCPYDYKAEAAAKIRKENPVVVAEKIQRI
ZFPL1, sequence (O95159 whole entry, looked up): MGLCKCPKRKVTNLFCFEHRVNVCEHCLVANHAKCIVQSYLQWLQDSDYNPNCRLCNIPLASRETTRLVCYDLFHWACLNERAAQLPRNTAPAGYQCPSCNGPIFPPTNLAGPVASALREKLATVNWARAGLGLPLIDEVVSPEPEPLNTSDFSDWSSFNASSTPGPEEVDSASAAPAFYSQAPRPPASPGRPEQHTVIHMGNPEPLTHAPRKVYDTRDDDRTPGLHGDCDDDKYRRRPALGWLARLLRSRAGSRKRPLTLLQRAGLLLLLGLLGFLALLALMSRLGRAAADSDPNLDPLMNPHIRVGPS
ZMYM1, sequence (Q5SVZ6 whole entry, looked up): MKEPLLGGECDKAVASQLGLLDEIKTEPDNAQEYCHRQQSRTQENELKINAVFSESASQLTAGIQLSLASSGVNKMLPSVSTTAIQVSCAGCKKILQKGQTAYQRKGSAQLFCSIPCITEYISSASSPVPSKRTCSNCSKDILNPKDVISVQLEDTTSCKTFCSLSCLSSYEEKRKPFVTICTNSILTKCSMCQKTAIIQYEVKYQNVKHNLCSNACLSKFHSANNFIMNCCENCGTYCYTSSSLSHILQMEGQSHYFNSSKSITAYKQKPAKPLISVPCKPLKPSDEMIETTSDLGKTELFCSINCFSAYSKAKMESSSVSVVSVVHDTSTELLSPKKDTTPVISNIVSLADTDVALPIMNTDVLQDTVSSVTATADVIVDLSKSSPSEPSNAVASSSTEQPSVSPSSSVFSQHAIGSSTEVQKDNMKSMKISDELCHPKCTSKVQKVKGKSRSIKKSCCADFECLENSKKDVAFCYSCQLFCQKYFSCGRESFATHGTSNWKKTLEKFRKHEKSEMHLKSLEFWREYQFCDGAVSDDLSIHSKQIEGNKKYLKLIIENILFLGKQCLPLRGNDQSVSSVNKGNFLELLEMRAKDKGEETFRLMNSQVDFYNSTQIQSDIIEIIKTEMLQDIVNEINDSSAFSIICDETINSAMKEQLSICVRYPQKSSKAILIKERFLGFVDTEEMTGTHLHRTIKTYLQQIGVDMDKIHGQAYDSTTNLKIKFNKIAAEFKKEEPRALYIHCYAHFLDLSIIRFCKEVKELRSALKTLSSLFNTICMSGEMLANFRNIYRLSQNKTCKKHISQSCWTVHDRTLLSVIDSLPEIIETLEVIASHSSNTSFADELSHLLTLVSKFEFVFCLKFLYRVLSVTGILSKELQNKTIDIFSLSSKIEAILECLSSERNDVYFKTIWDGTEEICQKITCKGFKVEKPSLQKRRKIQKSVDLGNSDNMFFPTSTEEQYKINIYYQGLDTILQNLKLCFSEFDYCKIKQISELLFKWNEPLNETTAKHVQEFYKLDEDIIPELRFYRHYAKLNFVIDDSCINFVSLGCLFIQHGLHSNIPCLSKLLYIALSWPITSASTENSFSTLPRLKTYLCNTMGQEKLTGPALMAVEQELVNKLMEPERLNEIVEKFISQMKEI

COc1cc2nc(-c3cc(F)ccc3O)nc(N[C@@H]3CNC[C@H]3C(C)(C)O)c2cc1OC
inactive: ZEB2 -0.018 | ZER1 0.048 | ZFAND5 0 | ZFAND6 0.017 | ZFP91 -0.095 | ZFPL1 0.099 | ZMAT2 -0.028 | ZMYM1 0.004 | ZMYM3 -0.045 | ZNF143 -0.19

C[C@@H](Oc1cc(-c2cnn(C3CCNCC3)c2)cnc1N)c1c(Cl)ccc(F)c1Cl [crizotinib]
inactive: ZEB2 -0.141 | ZER1 0.084 | ZFAND5 -0.085 | ZFAND6 -0.041 | ZFP91 0 | ZFPL1 0.107 | ZMAT2 0.098 | ZMYM1 -0.017 | ZMYM3 0.04 | ZNF143 -0.06

CC[C@@H]1C(=O)N(C)c2cnc(Nc3ccc(C(=O)N[C@H]4CC[C@H](N5CCN(CC6CC6)CC5)CC4)cc3OC)nc2N1C(C)C [volasertib]
inactive: ZEB2 0.001 | ZER1 0.009 | ZFAND5 0.215 | ZFAND6 0.09 | ZFP91 0.016 | ZFPL1 -0.088 | ZMAT2 0.036 | ZMYM1 -0.118 | ZMYM3 -0.077
active: ZNF143 -0.289

Cc1cn(-c2cc(NC(=O)c3ccc(C)c(Nc4nccc(-c5cccnc5)n4)c3)cc(C(F)(F)F)c2)cn1 [nilotinib]
inactive: ZEB2 0.025 | ZER1 0.098 | ZFAND5 0.098 | ZFAND6 0.014 | ZFP91 0.023 | ZFPL1 -0.047 | ZMAT2 0.012 | ZMYM1 -0.009 | ZMYM3 0.041 | ZNF143 -0.105

CC(C)N(C[C@H]1O[C@@H](n2cnc3c(N)ncnc32)[C@H](O)[C@@H]1O)[C@H]1C[C@@H](CCc2nc3cc(C(C)(C)C)ccc3[nH]2)C1 [pinometostat]
inactive: ZEB2 0.06 | ZER1 0.098 | ZFAND5 -0.047 | ZFAND6 -0.048 | ZFP91 0.136 | ZFPL1 -0.11 | ZMAT2 -0.037 | ZMYM1 0.001 | ZMYM3 -0.011 | ZNF143 0.014

CN1CCc2c(c3ccccc3n2Cc2ccc(C(=O)NO)cc2)C1 [Tubastatin A]
active: ZFAND5 0.285
inactive: ZEB2 0.181 | ZER1 0.048 | ZFAND6 0.144 | ZFP91 0.077 | ZFPL1 -0.025 | ZMAT2 0.057 | ZMYM1 0.071 | ZMYM3 -0.028 | ZNF143 -0.031

C#Cc1cccc(Nc2ncnc3cc(OCCOC)c(OCCOC)cc23)c1 [erlotinib]
inactive: ZEB2 0.101 | ZER1 0.086 | ZFAND5 -0.028 | ZFAND6 0.024 | ZFP91 -0.004 | ZFPL1 -0.022 | ZMAT2 -0.017 | ZMYM1 0.14 | ZMYM3 0.042 | ZNF143 0.021

CC(C)c1cnn2c(NCc3ccccc3)cc(NCCCCCCN)nc12
inactive: ZEB2 -0.187 | ZER1 -0.072 | ZFAND5 0.072 | ZFAND6 0.075 | ZFP91 0.007 | ZFPL1 0.146 | ZMAT2 0.138 | ZMYM1 0.09 | ZMYM3 0.04 | ZNF143 -0.158

CS(=O)(=O)c1ccc(-c2cnc(N)c(C(=O)Nc3ccccc3)n2)cc1
inactive: ZEB2 0.025 | ZER1 0.034 | ZFAND5 -0.035 | ZFAND6 -0.036 | ZFP91 -0.072 | ZFPL1 -0.045 | ZMAT2 -0.127 | ZMYM1 0.026 | ZMYM3 0.023 | ZNF143 -0.014

Cc1ccc(NC(=O)c2cccc(C(C)(C)C#N)c2)cc1Nc1ccc2ncn(C)c(=O)c2c1
inactive: ZEB2 -0.027 | ZER1 -0.041 | ZFAND5 -0.064 | ZFAND6 0.069 | ZFP91 0.017 | ZFPL1 0.061 | ZMAT2 0.209 | ZMYM1 -0.071 | ZMYM3 -0.092 | ZNF143 -0.023

CCCS(=O)(=O)Nc1ccc(F)c(C(=O)c2c[nH]c3ncc(-c4ccc(Cl)cc4)cc23)c1F [vemurafenib]
inactive: ZEB2 0.256 | ZER1 -0.033 | ZFAND5 -0.106 | ZFAND6 -0.024 | ZFP91 -0.071 | ZFPL1 0.021 | ZMAT2 -0.021 | ZMYM1 -0.095 | ZMYM3 -0.109 | ZNF143 0.029

Cc1cc(Nc2cc(N3CCN(C)CC3)nc(Sc3ccc(NC(=O)C4CC4)cc3)n2)n[nH]1 [tozasertib]
inactive: ZEB2 0.022 | ZER1 0.008 | ZFAND5 -0.076 | ZFAND6 -0.084 | ZFP91 0.01 | ZFPL1 0.009 | ZMAT2 -0.039 | ZMYM1 -0.043 | ZMYM3 -0.033 | ZNF143 0.057

Cn1c2cc(S(C)=O)sc2c2cnn(Cc3cccc(N)c3)c(=O)c21 (stereo not given)
inactive: ZEB2 0.098 | ZER1 0.019 | ZFAND5 0.022 | ZFAND6 -0.003 | ZFP91 0.099 | ZFPL1 -0.031 | ZMAT2 -0.034 | ZMYM1 -0.014 | ZMYM3 -0.023 | ZNF143 -0.003

CON(C)C(=O)N1N=C(c2cc(F)ccc2F)S[C@@]1(CCCN)c1ccccc1 [filanesib]
inactive: ZEB2 0.025 | ZER1 -0.006 | ZFAND5 0.073 | ZFAND6 -0.111 | ZFP91 0.183 | ZFPL1 -0.001 | ZMAT2 -0.084 | ZMYM1 0.067 | ZMYM3 0.012 | ZNF143 0.024

CCCS(=O)(=O)Nc1ccc(F)c(C(=O)c2c[nH]c3ncc(Cl)cc23)c1F
inactive: ZEB2 0.123 | ZER1 -0.001 | ZFAND5 -0.058 | ZFAND6 0.002 | ZFP91 -0.041 | ZFPL1 0.006 | ZMAT2 -0.008 | ZMYM1 -0.006 | ZMYM3 0.016 | ZNF143 0.063

COc1cc2ncnc(Nc3ccc(F)c(Cl)c3)c2cc1OCCCN1CCOCC1 [gefitinib]
inactive: ZEB2 -0.086 | ZER1 -0.031 | ZFAND5 -0.006 | ZFAND6 -0.005 | ZFP91 0.02 | ZFPL1 0.065 | ZMAT2 -0.021 | ZMYM1 0.014 | ZMYM3 0.034 | ZNF143 -0.098

CCCc1cc(C)[nH]c(=O)c1CNC(=O)c1cc(-c2ccnc(N3CCN(C)CC3)c2)cc2c1cnn2C(C)C
inactive: ZEB2 -0.067 | ZER1 -0.125 | ZFAND5 -0.038 | ZFAND6 -0.051 | ZFP91 0.074 | ZFPL1 -0.05 | ZMAT2 -0.044 | ZMYM1 -0.017 | ZMYM3 0.067 | ZNF143 -0.006

CC(C)C[C@@H](C=O)NC(=O)[C@H](CC(C)C)NC(=O)[C@H](CC(C)C)NC(=O)OCc1ccccc1
inactive: ZEB2 0.131 | ZER1 0.039 | ZFAND5 0.007 | ZFAND6 0.119 | ZFP91 0 | ZFPL1 0.038 | ZMAT2 0.049 | ZMYM1 0.006 | ZMYM3 0.09 | ZNF143 -0.119

CNC(=O)c1ccccc1Nc1nc(Nc2ccc(N3CCOCC3)cc2OC)ncc1Cl
inactive: ZEB2 -0.07 | ZER1 -0.164 | ZFAND5 -0.141 | ZFAND6 -0.015 | ZFP91 -0.016 | ZFPL1 0.061 | ZMAT2 -0.018 | ZMYM1 -0.082 | ZMYM3 0 | ZNF143 -0.084

O=C(Nc1nc2ccccc2n1CCN1CCOCC1)c1cccc([N+](=O)[O-])c1 [IRAK-1-4 Inhibitor I]
inactive: ZEB2 0.02 | ZER1 0.025 | ZFAND5 0.057 | ZFAND6 0.032 | ZFP91 -0.134 | ZFPL1 0.021 | ZMAT2 0.11 | ZMYM1 0.006 | ZMYM3 0.057 | ZNF143 0.108

Cc1ncc(-c2ccnc(Nc3ccc(S(C)(=O)=O)cc3)n2)n1C(C)C
inactive: ZEB2 -0.05 | ZER1 0.058 | ZFAND5 -0.099 | ZFAND6 -0.031 | ZFP91 -0.035 | ZFPL1 -0.01 | ZMAT2 -0.027 | ZMYM1 -0.033 | ZMYM3 -0.009 | ZNF143 0.074

CCn1c(C(=O)N(C2CC2)C2CC2)cc2c3c(ncn3C)c(Nc3cc(C)n(C)n3)nc21
inactive: ZEB2 -0.041 | ZER1 0.045 | ZFAND5 0.063 | ZFAND6 0.046 | ZFP91 -0.028 | ZFPL1 0.042 | ZMAT2 0.022 | ZMYM1 -0.079 | ZMYM3 -0.029 | ZNF143 0.075

Cc1cc(SCc2sc(-c3ccc(C(F)(F)F)cc3)nc2C)ccc1OCC(=O)O
inactive: ZEB2 0.089 | ZER1 0.055 | ZFAND5 -0.079 | ZFAND6 -0.038 | ZFP91 0.042 | ZFPL1 0.025 | ZMAT2 -0.048 | ZMYM1 0.032 | ZMYM3 -0.011 | ZNF143 0.028

CN1CCN(c2nc(C3=C(c4c[nH]c5ccccc45)C(=O)NC3=O)c3ccccc3n2)CC1 [sotrastaurin]
inactive: ZEB2 -0.056 | ZER1 0.078 | ZFAND5 0.11 | ZFAND6 0.13 | ZFP91 0.105 | ZFPL1 0.003 | ZMAT2 -0.088 | ZMYM1 0.027 | ZMYM3 0.027 | ZNF143 -0.031
